Source: PubChem BioAssay
Values joined by “and” are separate entries in the source; they are usually repeats but may differ in a detail not shown here. Equal entries are not always repeated. Active and inactive are the calls of the source.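 How the source made its calls, unless noted: active means normalized viability below 100% at a tested concentration; inactive means the rest.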

Assays:
[1] = liver-stage malaria parasite growth inhibition, primary screen, cell-based, HepG2, luciferase luminescence, HepG2 viability (AID 624349; in the data active means parasite load remaining mostly below about 12%, no sharp cut-off; inactive means mostly above about 10%;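 further: 100% = mean of DMSO negative control wells on the same plate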); conditions: P. berghei liver stage in HepG2, luciferase luminescence, concentration not given here; parasite load remaining: stronger effect = lower value; viability: measured here: HepG2 viability without parasites
[2] = target: 6-phosphogluconate dehydrogenase, decarboxylating (Homo sapiens) (UniProt P52209); experiment: 6PGD enzyme inhibitors, primary screen, biochemical, human, recombinant enzyme, NADPH absorbance (AID 1159550;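 active means at least 20% inhibition of 6-phosphogluconate dehydrogenase activity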); conditions: recombinant 6PGD, NADPH absorbance 341 nm; at 10 µM; stronger effect = higher value
[3] = differential killing of epithelial or mesenchymal cells, primary screen, imaging, PC-3E GFP, TEM4-18 mCherry, co-culture (AID 1345086;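 active means compounds killing one labelled cell type while sparing the other, by normalised counts and ratio limits, not self-fluorescent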;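 on all read-outs here: cells exposed to compound for 72 h before imaging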;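 on red/green cell ratio (normalised): normalised mesenchymal count divided by normalised epithelial count so high means epithelial killing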); conditions: imaging cell counts, at 1 µM; for red/green cell ratio (normalised): actives lie on both sides, counts scaled to control wells, 1 = unselective
[4] = sensitizers of A549 cells to miR-34 induction, primary screen, imaging, A549 dox-inducible miR-34, nuclei and caspase counts (AID 1347080;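 active means compounds whose cell count with miR-34 switched on is under 0.7 times the count with it off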); conditions: A549 miR-34 inducible, Hoechst nuclei count, 48 h
[5] = survival rescue of mitochondrial mutant cells in low glucose, primary screen, MELAS cybrids, Rieske KO mouse fibroblasts, CellTiter-Glo (AID 1508586;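 active means mean z-score across replicates of 1.96 or higher in either the MELAS or the Rieske mutant cell line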;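 further: z relative to plate mean and SD of compound and empty wells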)
[6] = target: Mitogen-activated protein kinase 7 (Homo sapiens) (UniProt Q13164); experiment: ERK5 transactivation activators in reporter cells, primary screen, cell-based, HTS (AID 1508626;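 active means luciferase signal above three times the same-plate solvent-only control wells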;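 further: luciferase driven by Gal4-ERK5 fusion binding five Gal4 sites before minimal TATA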); conditions: HeLa Gal4-ERK5 transactivation, 18 h, at 5 µM, stronger effect = higher value
[7] = viability rescue of complex I mutant cybrids, primary screen, cell-based, galactose medium, ATP luminescence (AID 1645843;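 active means z-score of at least 1.8 in each of two replicates, scored against plate mean and spread of sample wells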;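 further: positive z means more ATP and so rescue of galactose-driven cybrid death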); conditions: complex I mutant cybrid cells, 72 h, stronger effect = higher value
[8] = ovarian cancer cell viability with rucaparib, profiling panel, oncology-focused library, rucaparib conditional (AID 1508598); conditions: patient-derived ovarian cancer cells, CellTiter-Glo viability, 144 h, stronger effect = lower value
[9] = target: NAD(+) hydrolase SARM1 (Homo sapiens) (UniProt Q6SZW1); experiment: SARM1 TIR NADase inhibitors, cell lysate, NAD-Glo luminescence (AID 1508614;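 active means compound whose remaining NAD level is above about 45 nM, limit read from the data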); conditions: SAM-TIR HEK293T lysate NADase, at 1 µM, stronger effect = higher value
[10] = measured here: epithelial PC-3E GFP cell survival
[11] = measured here: mesenchymal TEM4-18 mCherry cell survival
[12] = stronger effect = lower value, cell number ratio, induced over uninduced
[13] = measured here: relative caspase fold change +Dox/-Dox
[14] = measured here: total cells with miR-34 induction, stronger effect = lower value
[15] = measured here: total cells without miR-34 induction
[16] = MELAS cybrid survival, CellTiter-Glo 48 h, stronger effect = higher value
[17] = Rieske KO mouse fibroblast survival, CellTiter-Glo 72 h

Sequence of Mitogen-activated protein kinase 7 (Homo sapiens) (Q13164 whole entry, looked up, the tested form may be a part): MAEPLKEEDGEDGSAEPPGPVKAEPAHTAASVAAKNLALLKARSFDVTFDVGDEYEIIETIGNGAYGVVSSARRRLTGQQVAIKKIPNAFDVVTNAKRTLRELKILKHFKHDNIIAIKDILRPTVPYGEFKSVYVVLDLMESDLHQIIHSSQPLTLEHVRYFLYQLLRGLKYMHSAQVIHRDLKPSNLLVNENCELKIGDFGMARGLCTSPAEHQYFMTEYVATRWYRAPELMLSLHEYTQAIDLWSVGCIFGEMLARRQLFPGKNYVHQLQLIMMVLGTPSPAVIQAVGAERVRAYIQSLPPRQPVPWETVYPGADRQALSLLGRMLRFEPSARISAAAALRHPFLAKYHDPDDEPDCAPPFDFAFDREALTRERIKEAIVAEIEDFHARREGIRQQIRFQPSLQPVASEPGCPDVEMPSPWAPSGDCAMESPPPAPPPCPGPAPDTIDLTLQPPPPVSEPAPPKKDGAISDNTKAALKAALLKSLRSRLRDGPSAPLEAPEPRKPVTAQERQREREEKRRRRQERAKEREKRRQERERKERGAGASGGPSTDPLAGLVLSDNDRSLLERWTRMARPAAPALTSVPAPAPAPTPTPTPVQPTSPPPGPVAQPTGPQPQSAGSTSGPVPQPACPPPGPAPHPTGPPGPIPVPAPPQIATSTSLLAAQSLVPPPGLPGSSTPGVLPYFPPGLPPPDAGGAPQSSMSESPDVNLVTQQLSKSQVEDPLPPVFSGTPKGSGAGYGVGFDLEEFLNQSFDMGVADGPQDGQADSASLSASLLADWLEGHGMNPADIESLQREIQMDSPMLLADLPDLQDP
Sequence of 6-phosphogluconate dehydrogenase, decarboxylating (Homo sapiens) (P52209 whole entry, looked up): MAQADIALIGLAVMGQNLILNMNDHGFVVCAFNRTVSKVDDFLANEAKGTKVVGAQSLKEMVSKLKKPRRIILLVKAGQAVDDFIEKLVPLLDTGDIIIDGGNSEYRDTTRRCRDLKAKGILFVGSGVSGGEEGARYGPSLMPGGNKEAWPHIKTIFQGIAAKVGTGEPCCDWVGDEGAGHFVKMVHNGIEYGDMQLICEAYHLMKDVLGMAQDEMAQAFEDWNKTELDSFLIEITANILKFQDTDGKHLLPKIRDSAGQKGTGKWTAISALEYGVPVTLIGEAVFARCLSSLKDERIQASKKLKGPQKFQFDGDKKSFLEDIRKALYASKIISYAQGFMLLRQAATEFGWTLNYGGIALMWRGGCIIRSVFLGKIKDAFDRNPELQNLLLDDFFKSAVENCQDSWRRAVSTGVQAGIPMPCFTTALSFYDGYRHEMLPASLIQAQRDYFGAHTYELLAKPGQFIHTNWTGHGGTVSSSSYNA
Sequence of NAD(+) hydrolase SARM1 (Homo sapiens) (Q6SZW1 whole entry, looked up): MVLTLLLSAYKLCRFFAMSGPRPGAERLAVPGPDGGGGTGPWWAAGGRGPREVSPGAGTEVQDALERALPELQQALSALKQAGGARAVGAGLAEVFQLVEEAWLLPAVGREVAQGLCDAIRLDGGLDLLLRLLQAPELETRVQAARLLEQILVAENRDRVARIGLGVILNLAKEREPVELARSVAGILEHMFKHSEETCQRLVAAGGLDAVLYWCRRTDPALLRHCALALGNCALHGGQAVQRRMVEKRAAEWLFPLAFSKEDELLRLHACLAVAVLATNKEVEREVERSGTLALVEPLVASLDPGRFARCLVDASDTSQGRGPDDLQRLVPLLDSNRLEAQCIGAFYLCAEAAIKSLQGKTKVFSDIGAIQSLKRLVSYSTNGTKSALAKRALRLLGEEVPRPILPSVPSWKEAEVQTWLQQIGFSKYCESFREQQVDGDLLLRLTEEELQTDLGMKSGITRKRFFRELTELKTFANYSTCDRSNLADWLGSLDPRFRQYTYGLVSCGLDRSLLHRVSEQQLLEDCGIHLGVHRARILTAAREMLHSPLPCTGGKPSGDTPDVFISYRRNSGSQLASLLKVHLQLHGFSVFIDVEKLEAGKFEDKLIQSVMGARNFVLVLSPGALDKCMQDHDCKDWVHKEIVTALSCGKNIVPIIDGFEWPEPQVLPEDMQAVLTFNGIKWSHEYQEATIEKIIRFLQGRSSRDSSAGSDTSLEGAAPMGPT

Question: For O=c1cc(-c2ccccc2)oc2cc(O)c(O)c(O)c12, which parasite load remaining [1] is on record?
Answer: 140% (inactive)

Question: What about the viability [1] of the same compound?
Answer: 91.4%

Question: What about the inhibition [2] of the same compound?
Answer: 4.11% (inactive)

Question: What about the red/green cell ratio (normalised) [3] of the same compound?
Answer: 0.84 (inactive)

Question: What about the normalised cell number [3, 10] of the same compound?
Answer: 1.08

Question: What about the normalised cell number [3, 11] of the same compound?
Answer: 0.91

Question: And the fold change [4, 12]?
Answer: 1.03 (inactive) and 0.801 (inactive) and 0.986 (inactive)

Question: And the fold change [4, 13]?
Answer: 1.01 and 1.16 and 0.831

Question: And the cell count [4, 14]?
Answer: 5800 and 6380 and 7810

Question: And the cell count [4, 15]?
Answer: 5640 and 7960 and 7920

Question: What about the z-score [5, 16] of the same compound?
Answer: -0.448 (inactive)

Question: And the z-score [5, 17]?
Answer: -1.5

Question: And the luciferase signal [6]?
Answer: 60 AU (inactive)

Question: And the z-score [7]?
Answer: -0.805 (inactive)

Question: Which results are given for CC/C(=C(\c1ccccc1)c1ccc(OCCN(C)C)cc1)c1ccccc1?
Answer: inhibition [2]: 1.2% (inactive); red/green cell ratio (normalised) [3]: 1.09 (inactive); normalised cell number [3, 10]: 0.93; normalised cell number [3, 11]: 1.01; z-score [5, 16]: -0.656 (inactive) and -1.22 (inactive); z-score [5, 17]: 0.287 and -0.548; viability ([8]; at 0.000305 µM, OCI-C5x cells, with rucaparib 10 µM, 100% = cells with rucaparib alone): 93.5% (active); viability ([8]; at 0.000305 µM, OCI-C5x cells, without rucaparib): 95.2% (active); viability ([8]; at 0.000305 µM, OCI-P5x cells, with rucaparib 20 µM, 100% = cells with rucaparib alone): 89.3% (active); viability ([8]; at 0.000305 µM, OCI-P5x cells, without rucaparib): 83.7% (active); viability ([8]; at 0.00122 µM, OCI-C5x cells, with rucaparib 10 µM, 100% = cells with rucaparib alone): 109% (inactive); viability ([8]; at 0.00122 µM, OCI-C5x cells, without rucaparib): 97.1% (active); viability ([8]; at 0.00122 µM, OCI-P5x cells, with rucaparib 20 µM, 100% = cells with rucaparib alone): 92.3% (active); viability ([8]; at 0.00122 µM, OCI-P5x cells, without rucaparib): 91.4% (active); viability ([8]; at 0.00488 µM, OCI-C5x cells, with rucaparib 10 µM, 100% = cells with rucaparib alone): 103% (inactive); viability ([8]; at 0.00488 µM, OCI-C5x cells, without rucaparib): 93.8% (active); viability ([8]; at 0.00488 µM, OCI-P5x cells, with rucaparib 20 µM, 100% = cells with rucaparib alone): 101% (inactive); viability ([8]; at 0.00488 µM, OCI-P5x cells, without rucaparib): 97.9% (active); viability ([8]; at 0.0195 µM, OCI-C5x cells, with rucaparib 10 µM, 100% = cells with rucaparib alone): 107% (inactive); viability ([8]; at 0.0195 µM, OCI-C5x cells, without rucaparib): 97.1% (active); viability ([8]; at 0.0195 µM, OCI-P5x cells, with rucaparib 20 µM, 100% = cells with rucaparib alone): 89.8% (active); viability ([8]; at 0.0195 µM, OCI-P5x cells, without rucaparib): 99.8% (active); viability ([8]; at 0.0781 µM, OCI-C5x cells, with rucaparib 10 µM, 100% = cells with rucaparib alone): 99.2% (active); viability ([8]; at 0.0781 µM, OCI-C5x cells, without rucaparib): 92.3% (active); viability ([8]; at 0.0781 µM, OCI-P5x cells, with rucaparib 20 µM, 100% = cells with rucaparib alone): 97% (active); viability ([8]; at 0.0781 µM, OCI-P5x cells, without rucaparib): 99.7% (active); viability ([8]; at 0.313 µM, OCI-C5x cells, with rucaparib 10 µM, 100% = cells with rucaparib alone): 110% (inactive); viability ([8]; at 0.313 µM, OCI-C5x cells, without rucaparib): 95.3% (active); viability ([8]; at 0.313 µM, OCI-P5x cells, with rucaparib 20 µM, 100% = cells with rucaparib alone): 97.5% (active); viability ([8]; at 0.313 µM, OCI-P5x cells, without rucaparib): 102% (inactive); viability ([8]; at 1.25 µM, OCI-C5x cells, with rucaparib 10 µM, 100% = cells with rucaparib alone): 98.2% (active); viability ([8]; at 1.25 µM, OCI-C5x cells, without rucaparib): 100% (inactive); viability ([8]; at 1.25 µM, OCI-P5x cells, with rucaparib 20 µM, 100% = cells with rucaparib alone): 100% (inactive); viability ([8]; at 1.25 µM, OCI-P5x cells, without rucaparib): 106% (inactive); viability ([8]; at 5 µM, OCI-C5x cells, with rucaparib 10 µM, 100% = cells with rucaparib alone): 95.5% (active); viability ([8]; at 5 µM, OCI-C5x cells, without rucaparib): 100% (active); viability ([8]; at 5 µM, OCI-P5x cells, with rucaparib 20 µM, 100% = cells with rucaparib alone): 97.5% (active); viability ([8]; at 5 µM, OCI-P5x cells, without rucaparib): 101% (inactive); remaining NAD [9]: 10 nM (inactive); luciferase signal [6]: 84 AU (inactive)

Question: With COc1ccc(C(=O)c2ccc(O)cc2)c(O)c1O as the compound, how does the inhibition [2] read?
Answer: -5.23% (inactive)

Question: And the red/green cell ratio (normalised) [3]?
Answer: 1.05 (inactive)

Question: And the normalised cell number [3, 10]?
Answer: 0.85

Question: And the normalised cell number [3, 11]?
Answer: 0.89

Question: What does the source list for NCCc1cnc[nH]1?
Answer: parasite load remaining [1]: 99.6% (inactive) and 68.2% (inactive); viability [1]: 74.2% and 99%; inhibition [2]: 11.6% (inactive); red/green cell ratio (normalised) [3]: 1.19 (inactive); normalised cell number [3, 10]: 0.99; normalised cell number [3, 11]: 1.18; z-score [5, 16]: 1.03 (inactive) and -0.124 (inactive) and -0.135 (inactive); z-score [5, 17]: -0.434 and -0.222 and -0.159; remaining NAD [9]: 10 nM (inactive); luciferase signal [6]: 68 AU (inactive); z-score [7]: 0.205 (inactive) and 0.305 (inactive) and 0.49 (inactive)

Question: For COc1cccc(-c2cc(=O)c3ccc(OC)cc3o2)c1, which inhibition [2] is on record?
Answer: -2.44% (inactive)

Question: And the red/green cell ratio (normalised) [3]?
Answer: 1.01 (inactive)

Question: What about the normalised cell number [3, 10] of the same compound?
Answer: 1.02

Question: What about the normalised cell number [3, 11] of the same compound?
Answer: 1.03

Question: What does the source list for CCCCCCCCCCCC1=C(O)C(=O)C=C(O)C1=O?
Answer: parasite load remaining [1]: 136% (inactive); viability [1]: 84.4%; inhibition [2]: 15% (inactive); red/green cell ratio (normalised) [3]: 0.91 (inactive); normalised cell number [3, 10]: 1.09; normalised cell number [3, 11]: 1; fold change [4, 12]: 0.793 (inactive) and 1.27 (inactive); fold change [4, 13]: 2.63 and 0.764; cell count [4, 14]: 7270 and 2440; cell count [4, 15]: 9160 and 1930; z-score [5, 16]: -0.242 (inactive); z-score [5, 17]: -0.154; luciferase signal [6]: 40 AU (inactive); z-score [7]: -0.595 (inactive)

Question: Which results are given for O=C(/C=C/C(=O)Oc1ccccc1C(=O)O)Oc1ccccc1C(=O)O?
Answer: inhibition [2]: -15.7% (inactive); red/green cell ratio (normalised) [3]: 1.09 (inactive); normalised cell number [3, 10]: 1.17; normalised cell number [3, 11]: 1.27

Question: Which inhibition [2] does the source give for COC(=O)c1cc(=O)c(O)c2c(O)c(O)ccc2c1 here?
Answer: -4.56% (inactive)

Question: And the red/green cell ratio (normalised) [3]?
Answer: 0.88 (inactive)

Question: And the normalised cell number [3, 10]?
Answer: 1.21

Question: And the normalised cell number [3, 11]?
Answer: 1.06

Question: Which inhibition [2] does the source give for N.N.O=C([O-])C1(C(=O)[O-])CCC1.[Pt+2] here?
Answer: -2.44% (inactive)

Question: And the red/green cell ratio (normalised) [3]?
Answer: 0.96 (inactive)

Question: And the normalised cell number [3, 10]?
Answer: 1.09

Question: And the normalised cell number [3, 11]?
Answer: 1.04
